Data reported in PubChem BioAssay (NCI).
About 83,000 compounds went through this panel and 20% of them were active in at least one assay; those are over-represented in the sample as a whole.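 How to read the values: 0–100, growth inhibition (40 = 60% inhibited); 0, no net growth; -100 to 0, cell death (-40 = 40% of starting cells died; -100 = all dead).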 Activity calls are given as the source filed them. How the source made its calls: active means growth percent below 10; inactive means the rest.

Assays:
Assay in all cases: NCI-60 one-dose screen, 48 h (100 = growth as untreated, 0 = no growth, -100 = all killed)
Settings in all cases: 10 µM unless noted
SR leukemia = tested on: SR leukemia
RPMI-8226 leukemia = tested on: RPMI-8226 leukemia
OVCAR-8 ovarian = tested on: OVCAR-8 ovarian
OVCAR-5 ovarian = tested on: OVCAR-5 ovarian
OVCAR-4 ovarian = tested on: OVCAR-4 ovarian
SK-OV-3 ovarian = tested on: SK-OV-3 ovarian
IGROV1 ovarian = tested on: IGROV1 ovarian
OVCAR-3 ovarian = tested on: OVCAR-3 ovarian
HS 578T breast = tested on: HS 578T breast
NCI/ADR-RES ovarian = tested on: NCI/ADR-RES ovarian
T-47D breast = tested on: T-47D breast
BT-549 breast = tested on: BT-549 breast
MDA-MB-435 melanoma = tested on: MDA-MB-435 melanoma
SW-620 colon = tested on: SW-620 colon
MCF7 breast = tested on: MCF7 breast
HCT-116 colon = tested on: HCT-116 colon
HCC-2998 colon = tested on: HCC-2998 colon
KM12 colon = tested on: KM12 colon

Measured: growth

CC1=C/C(=C(\c2ccc(N(C)C)cc2)c2ccc([N+](C)(C)C)cc2)C=CC1=[N+](C)C
active: RPMI-8226 leukemia 2.54%
inactive: SR leukemia 60.8% | OVCAR-8 ovarian 36.2% | OVCAR-5 ovarian 115% | OVCAR-4 ovarian 89.3% | SK-OV-3 ovarian 94% | IGROV1 ovarian 94.4% | OVCAR-3 ovarian 86.6% | HS 578T breast 55% | NCI/ADR-RES ovarian 100% | T-47D breast 52.2% | BT-549 breast 96.1% | MDA-MB-435 melanoma 78.4% | SW-620 colon 66.5% | MCF7 breast 59.9% | HCT-116 colon 36.1% | HCC-2998 colon 77.3% | KM12 colon 61.4%

COc1cc2c(cc1-c1c(C)noc1C)ncc1nc(C3CCOCC3)n([C@H](C)COC(F)F)c12
inactive: SR leukemia 28.3% | RPMI-8226 leukemia 18% | OVCAR-8 ovarian 42.6% | OVCAR-5 ovarian 68.4% | OVCAR-4 ovarian 47.9% | IGROV1 ovarian 58.8% | OVCAR-3 ovarian 35.2% | HS 578T breast 16.8% | NCI/ADR-RES ovarian 38.4% | T-47D breast 46% | BT-549 breast 68.8% | MDA-MB-435 melanoma 40.6% | SW-620 colon 59% | MCF7 breast 19.2% | HCT-116 colon 40.4% | HCC-2998 colon 47.7% | KM12 colon 47%
active: SK-OV-3 ovarian 1.35%

COc1ccc(/C=N/C2=C(C#N)C(c3ccc(N(C)C)cc3)c3ccc4ccccc4c3O2)cc1 (configuration not stated)
active: MDA-MB-435 melanoma 4%
inactive: SR leukemia 19.4% | RPMI-8226 leukemia 63% | OVCAR-8 ovarian 85.8% | OVCAR-5 ovarian 88% | OVCAR-4 ovarian 86.8% | SK-OV-3 ovarian 73.7% | IGROV1 ovarian 39.5% | OVCAR-3 ovarian 38.2% | HS 578T breast 58.6% | NCI/ADR-RES ovarian 46.7% | T-47D breast 72% | BT-549 breast 48.4% | SW-620 colon 46.1% | MCF7 breast 45% | HCT-116 colon 43.4% | HCC-2998 colon 96.3% | KM12 colon 44.1%

N=C(N)c1ccc(-c2ccc(-c3ccc4ccccc4c3)s2)s1
inactive: SK-OV-3 ovarian 95.7% | HS 578T breast 91.6% | BT-549 breast 82.5% | MDA-MB-435 melanoma 11.3%
active: SR leukemia -37.2% | RPMI-8226 leukemia -18.3% | OVCAR-8 ovarian 3.43% | OVCAR-5 ovarian -0.924% | OVCAR-4 ovarian -21.3% | IGROV1 ovarian 5.62% | OVCAR-3 ovarian -76.1% | NCI/ADR-RES ovarian -42% | T-47D breast 7.01% | SW-620 colon -70.9% | MCF7 breast -66.7% | HCT-116 colon -70.5% | HCC-2998 colon -69.1% | KM12 colon -27.2%

O=C1c2ccccc2OC=C(c2ccccc2)N1CCCCNc1ccc(S(=O)(=O)Nc2ncccn2)cc1
inactive: SR leukemia 78.9% | RPMI-8226 leukemia 83.2% | OVCAR-8 ovarian 92.2% | OVCAR-5 ovarian 105% | OVCAR-4 ovarian 106% | SK-OV-3 ovarian 96.6% | IGROV1 ovarian 104% | OVCAR-3 ovarian 104% | HS 578T breast 92.8% | NCI/ADR-RES ovarian 98.6% | T-47D breast 88.8% | BT-549 breast 100% | MDA-MB-435 melanoma 105% | SW-620 colon 99.3% | MCF7 breast 93.7% | HCT-116 colon 96.1% | HCC-2998 colon 111% | KM12 colon 97.5%

CN(C)S(=O)(=O)c1cccc(-c2nc3sc4c(c3c(=O)[nH]2)CCCC4)c1
inactive: RPMI-8226 leukemia 23.9% | OVCAR-8 ovarian 13.4% | OVCAR-5 ovarian 23.3% | IGROV1 ovarian 32.1% | OVCAR-3 ovarian 19.5% | NCI/ADR-RES ovarian 29.5% | BT-549 breast 31.9% | MDA-MB-435 melanoma 43.9% | SW-620 colon 13.7% | MCF7 breast 53.4% | KM12 colon 43.9%
active: SR leukemia -48.6% | OVCAR-4 ovarian -56.4% | SK-OV-3 ovarian 7.06% | HS 578T breast -4.53% | T-47D breast -22.1% | HCT-116 colon -41.3% | HCC-2998 colon -50.5%

COc1cc2c(cc1O)CC[C@@H]1[C@@H]2CC[C@]2(C)[C@@H](OCCN(C)C)CC[C@@H]12
inactive: OVCAR-8 ovarian 65.6% | OVCAR-5 ovarian 78.8% | OVCAR-4 ovarian 47% | SK-OV-3 ovarian 63% | IGROV1 ovarian 73.4% | OVCAR-3 ovarian 12.5% | HS 578T breast 27% | NCI/ADR-RES ovarian 17.9% | T-47D breast 58.3% | BT-549 breast 43.5% | SW-620 colon 13.1% | MCF7 breast 37.1% | KM12 colon 24.2%
active: SR leukemia -11.6% | RPMI-8226 leukemia 5.96% | MDA-MB-435 melanoma -56.8% | HCT-116 colon 7.27%

CCCCn1cnc2c(Sc3c([N+](=O)[O-])ncn3C)nc(N)nc21
inactive: SR leukemia 56.1% | RPMI-8226 leukemia 52.3% | OVCAR-8 ovarian 91.4% | OVCAR-5 ovarian 97.6% | OVCAR-4 ovarian 89.9% | SK-OV-3 ovarian 101% | IGROV1 ovarian 89.3% | OVCAR-3 ovarian 103% | HS 578T breast 101% | NCI/ADR-RES ovarian 109% | T-47D breast 74.1% | BT-549 breast 98.3% | MDA-MB-435 melanoma 102% | SW-620 colon 102% | MCF7 breast 91% | HCT-116 colon 87.3% | HCC-2998 colon 113% | KM12 colon 108%

CCOc1ccc(C(C)=O)cc1NC(=O)c1cccc(-c2nnn(CC)n2)c1
inactive: SR leukemia 10.2% | RPMI-8226 leukemia 22.4% | OVCAR-8 ovarian 34.2% | OVCAR-5 ovarian 66.5% | OVCAR-4 ovarian 48% | SK-OV-3 ovarian 23.8% | IGROV1 ovarian 52.3% | HS 578T breast 25.4% | NCI/ADR-RES ovarian 25.2% | T-47D breast 29.6% | BT-549 breast 58.5% | SW-620 colon 31.2% | MCF7 breast 32.5% | HCT-116 colon 19.3% | KM12 colon 23.8%
active: OVCAR-3 ovarian 7.08% | MDA-MB-435 melanoma -47.6%

CCN(CC)c1ccc(-c2cc(-c3cc(OC)c(OC)c(OC)c3)nc(N3CCOCC3)c2C#N)cc1
inactive: OVCAR-4 ovarian 38.2% | SK-OV-3 ovarian 51.8% | IGROV1 ovarian 19.5% | OVCAR-3 ovarian 32.8% | HS 578T breast 55.8% | NCI/ADR-RES ovarian 27.6% | T-47D breast 22.2% | BT-549 breast 38.6% | SW-620 colon 30.8% | MCF7 breast 29.8% | HCT-116 colon 10.5% | HCC-2998 colon 29.9% | KM12 colon 27.1%
active: SR leukemia -8.39% | RPMI-8226 leukemia -33.1% | OVCAR-8 ovarian -28.4% | OVCAR-5 ovarian 5.94% | MDA-MB-435 melanoma -27.5%

CCCc1cc(=O)n2c(C(=O)Nc3ccc(F)cc3)c(C(=O)Nc3ccc(F)cc3)sc2n1
inactive: SR leukemia 53.4% [30 µM] | RPMI-8226 leukemia 78.2% [30 µM] | OVCAR-8 ovarian 16.6% [30 µM] | OVCAR-5 ovarian 74.7% [30 µM] | OVCAR-4 ovarian 36.9% [30 µM] | SK-OV-3 ovarian 48.5% [30 µM] | IGROV1 ovarian 72.6% [30 µM] | OVCAR-3 ovarian 35.3% [30 µM] | NCI/ADR-RES ovarian 33% [30 µM] | T-47D breast 97.1% [30 µM] | BT-549 breast 78.4% [30 µM] | MDA-MB-435 melanoma 83% [30 µM] | SW-620 colon 82.9% [30 µM] | MCF7 breast 62.6% [30 µM] | HCT-116 colon 38.1% [30 µM] | KM12 colon 84.9% [30 µM]
active: HS 578T breast 6.12% [30 µM]

COc1ccc(-c2nc(SCC(=O)Nc3ccc(C(=O)/C=C/c4ccc(Cl)cc4)cc3)[nH]c(=O)c2C#N)cc1
inactive: SR leukemia 72.3% | RPMI-8226 leukemia 98.3% | OVCAR-8 ovarian 106% | OVCAR-5 ovarian 109% | OVCAR-4 ovarian 99.8% | SK-OV-3 ovarian 96.2% | IGROV1 ovarian 111% | OVCAR-3 ovarian 101% | HS 578T breast 81.3% | NCI/ADR-RES ovarian 102% | T-47D breast 61.8% | BT-549 breast 84% | MDA-MB-435 melanoma 41.9% | SW-620 colon 102% | MCF7 breast 41% | KM12 colon 102%
active: HCT-116 colon 2.43%

COc1ccc2c(c1)CC/C(=C\c1cncc(Br)c1)C2=O
active: RPMI-8226 leukemia 8.06%
inactive: SR leukemia 33.5% | OVCAR-8 ovarian 90% | OVCAR-5 ovarian 86.8% | OVCAR-4 ovarian 86.5% | SK-OV-3 ovarian 99.7% | IGROV1 ovarian 94.8% | OVCAR-3 ovarian 95.9% | HS 578T breast 116% | NCI/ADR-RES ovarian 83.1% | T-47D breast 66.1% | BT-549 breast 95.7% | MDA-MB-435 melanoma 82.7% | SW-620 colon 42.6% | MCF7 breast 39.3% | HCT-116 colon 65.8% | KM12 colon 63.7%

COc1ccc(C2C(C#N)=C(N)Oc3n[nH]c(-c4cccs4)c32)cc1I (configuration not stated)
inactive: SR leukemia 53.2% | RPMI-8226 leukemia 78.8% | OVCAR-8 ovarian 95% | OVCAR-5 ovarian 107% | OVCAR-4 ovarian 108% | SK-OV-3 ovarian 92.1% | IGROV1 ovarian 91.2% | OVCAR-3 ovarian 91.7% | HS 578T breast 87.5% | NCI/ADR-RES ovarian 96.2% | T-47D breast 94.4% | BT-549 breast 92.1% | MDA-MB-435 melanoma 66.7% | SW-620 colon 83.8% | MCF7 breast 69.4% | HCT-116 colon 91.9% | HCC-2998 colon 95.9% | KM12 colon 86.2%

Cc1cc(C)nc(SC2=C(Nc3cccc(Cl)c3)C(=O)N(Cc3ccccc3)C2=O)n1
inactive: SR leukemia 28.8% [30 µM] | RPMI-8226 leukemia 23.3% [30 µM] | OVCAR-8 ovarian 52.5% [30 µM] | OVCAR-5 ovarian 107% [30 µM] | OVCAR-4 ovarian 61.9% [30 µM] | SK-OV-3 ovarian 113% [30 µM] | IGROV1 ovarian 43.3% [30 µM] | OVCAR-3 ovarian 68.6% [30 µM] | HS 578T breast 97.8% [30 µM] | NCI/ADR-RES ovarian 55.5% [30 µM] | T-47D breast 22.2% [30 µM] | BT-549 breast 65.5% [30 µM] | MDA-MB-435 melanoma 61.4% [30 µM] | SW-620 colon 72% [30 µM] | MCF7 breast 49.8% [30 µM] | HCT-116 colon 43.5% [30 µM] | KM12 colon 83.7% [30 µM]

O=[N+]([O-])c1ccc(Nc2nc(NCCN3CCOCC3)ncc2[N+](=O)[O-])cc1
inactive: SR leukemia 107% | RPMI-8226 leukemia 100% | OVCAR-8 ovarian 99.5% | OVCAR-5 ovarian 98.6% | OVCAR-4 ovarian 85.4% | SK-OV-3 ovarian 93.4% | IGROV1 ovarian 81% | OVCAR-3 ovarian 102% | HS 578T breast 87.8% | NCI/ADR-RES ovarian 89.8% | T-47D breast 100% | BT-549 breast 89% | MDA-MB-435 melanoma 97.8% | SW-620 colon 89.1% | MCF7 breast 79.8% | HCT-116 colon 88.1% | HCC-2998 colon 93.4% | KM12 colon 99%
